Outcome and AC50 data for 20 compounds are collected here from PubChem BioAssay (EPA / NIEHS).

Inconclusive results are not listed. Active and inactive are the calls of the source. How the source made its calls, unless noted: active means hit-call score of the fitted dose curve at least 0.9, where 1 is the maximum; inactive means score below 0.9.

Usually AC50 stands for the concentration at which the activity in the assay is half-maximal.

Tested on in the first assay: not listed separately
The experiment in a line: VALA_MIGHUV2_WoundArea: VALA Sciences human Umbilical Vein Endothelial Cell Migration (MIGHUV) Assay, Area of Scratch Wound after Recovery (AID 2284316; active means hit-call score of the fitted dose curve at least 0.9, where 1 is the maximum).
Settings: not given
In a few lines: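 Wound-area endpoint read by fluorescence imaging of Hoechst-stained nuclei after a 24 h recovery period following scratch of HUVEC monolayers (9000 cells/well). Chemicals dosed within 30 min post-scratch, triplicate 6-point series, 0.1% DMSO vehicle; Cytochalasin D positive control.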
Consider `OC[C@@H](O)[C@@H](O)[C@H](O)[C@H](O)CO`, for which the compound was classed as inactive.
Still for that read-out and setting: to `CCCCC(CC)COC(=O)CC(C(=O)OCC(CC)CCCC)S(=O)(=O)O` (centres undefined) belongs “inactive”; to `Oc1ccc2ccccc2c1N=Nc1ccccc1`, “inactive”.

Tested on in another assay: not listed separately
The experiment in a line: CCTE_Deisenroth_5AR_NBTE_donor: CCTE's 5alpha-reductase NanoBRET Target Engagement Assay […], Deisenroth Lab (AID 2284319). As to conditions: actives raise or lower the signal. In short, it runs like this: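 HEK293T cells transiently expressing SRD5A2-NanoLuc, exposed 5 h to chemicals (8 points, 10 nM - 29.9 uM), with testosterone tracer for the final 2 h. Donor luminescence at 460 nm read after Nano-Glo substrate plus extracellular NanoLuc inhibitor; bidirectional fit versus DMSO.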
With `O=c1c(O)c(-c2ccc(O)c(O)c2)oc2cc(O)cc(O)c12`, the AC50 is 26.7 µM (active).
`COc1cc(-c2nc(NC(=O)c3cc4cc(C)cc(C)c4n3CC(=O)O)sc2CCC2CCCCC2)c(OC)cc1Cl`: the call was inactive.
With `OC[C@@H](O)[C@@H](O)[C@H](O)[C@H](O)CO`, the outcome was inactive.
With `CCCCC(CC)COC(=O)CC(C(=O)OCC(CC)CCCC)S(=O)(=O)O` (centres undefined), the concentration at half-maximal activity (AC50) was 62.2 µM (active).
As for `C1CCC(SSC2CCCCC2)CC1`, the result was inactive.
Regarding `COc1ccc(C)cc1N`, the result was inactive.
Same read-out and setting: to `Oc1ccc2ccccc2c1N=Nc1ccccc1` belongs “inactive”; to `CC=Cc1ccc(O)c(OC)c1`, “inactive”.
As for `CCCCCCCCCCC`, the call was inactive.
In the case of `COc1cc(S(=O)(=O)O)c(C)cc1N=Nc1c(O)ccc2cc(S(=O)(=O)O)ccc12`, the AC50 was 24.8 µM (active).
On to `CCCCOC(=O)CCCCCCCCC(=O)OCCCC`, for which the compound was classed as inactive.

Tested on in a further assay: not listed separately
Description: VALA_TUBHUV_Antagonist_TubuleLength: VALA Sciences human Umbilical Vein Endothelial Tubule Formation (TUBHUV) Antagonism Assay (AID 2284325; active means hit-call score of the fitted dose curve at least 0.9, where 1 is the maximum).
Settings: not given
In short, it runs like this: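 Tubule length was imaged via CD31 immunofluorescence after a further 3-day compound exposure in 10 ng/ml VEGF, following 3-day pre-culture of HUVEC with HDF at 1:3. Vehicle 0.1% DMSO; suramin (100 uM) inhibition control.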
With `CCCCC(CC)COC(=O)CC(C(=O)OCC(CC)CCCC)S(=O)(=O)O` (centres undefined), the concentration at half-maximal activity (AC50) is 73 µM (active).
For `COC(=O)c1ccc(O)cc1`, the outcome was inactive.
For the compound `CCCc1cc(=O)[nH]c(=S)[nH]1`, the call was inactive.

Tested on in the next assay: not listed separately
The experiment in a line: TAMU_PeakParms_SingleDonor1434_Asystole: Texas A&M University (TAMU) 1.5-hr Human Induced Pluripotent Stem Cell (iPSC)-derived Cardiomyocytes Calcium (Ca+2) Flux Assay for Cardiotoxicity: Asystole (quiescence of beating) (AID 2284328; active means hit-call score of the fitted dose curve at least 0.9, where 1 is the maximum).
Settings: not given
In short, it runs like this: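 Average Ca2+-flux peak frequency (beats/s) was recorded in single-donor iPSC-derived cardiomyocytes after 90 min exposure (0.2–100 uM final, 0.5% DMSO). Asystole POD set as EC95 against DMSO, no preprocessing.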
Consider `O=c1[nH]cc(F)c(=O)[nH]1`, for which the outcome was inactive.
As for `O=C(O)CCCCC(=O)O`, the result was inactive.
Still for that read-out and setting: to `COC(=O)c1ccc(O)cc1` belongs “inactive”; to `CCOc1ccc2c(c1)C(C)=CC(C)(C)N2`, “inactive”; to `CC(=O)Oc1ccccc1C(=O)O`, “inactive”.
In the case of `CCCc1cc(=O)[nH]c(=S)[nH]1`, the result was inactive.

In another assay the test system is Brachyury (BRA) Protein Expression, Deisenroth Lab, TBXT (gene 6862). Description: CCTE_Deisenroth_DEVTOX-GLR_legacy_Bra: (Legacy) CCTE's DevTox GLR-Endo Assay Evaluation of Brachyury (BRA) Protein Expression, Deisenroth Lab (AID 2284329).
Settings: not given
In a few lines: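 Percent Bra-positive cells, scored by high-content imaging against a threshold of 5x BMAD over the undifferentiated control median, with the 0.2% DMSO median subtracted. RUES2-GLR cultures were dosed twice at 24 h intervals across a 48 h differentiation, at 1 nM–200 uM in ten steps, with n=4 replicates.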
`CC1=C(/C=C/C(C)=C/C=C/C(C)=C/CO)C(C)(C)CCC1`: the half-maximal activity concentration (AC50) was 67.5 µM (active).
As to `COc1cccc2c1C(=O)c1c(O)c3c(c(O)c1C2=O)C[C@@](O)(C(=O)CO)C[C@@H]3O[C@H]1C[C@H](N)[C@H](O)[C@H](C)O1`, the AC50 was 7.41 µM (active).
The same measure, in the same setting: to `O=c1[nH]cc(F)c(=O)[nH]1` belongs 16.5 µM (active).
`COc1ccc2c(c1)c(CC(=O)O)c(C)n2C(=O)c1ccc(Cl)cc1`: the concentration at half-maximal activity (AC50) was 5.9 µM (active).
In the case of `CCCc1cc(=O)[nH]c(=S)[nH]1`, the compound was classed as inactive.

Tested on in the next assay: not listed separately
The experiment in a line: CCTE_Deisenroth_DEVTOX-GLR_legacy_CellCount: (Legacy) Viability Assessment in CCTE's DevTox GLR-Endo Assay, Deisenroth Lab (AID 2284331). As to conditions: actives raise or lower the signal. In short, it runs like this:
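Human pluripotent RUES2-GLR cells differentiated 48 h with two 24-h-interval exposures, 10-point 1 nM–200 uM series, 0.2% DMSO. Fixed nuclei counted by high-content imaging (5 fields/well); bidirectional fit vs DMSO, n≥4.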
Take `CC1=C(/C=C/C(C)=C/C=C/C(C)=C/CO)C(C)(C)CCC1`: the AC50 was 34.6 µM (active).
In the case of `COc1cccc2c1C(=O)c1c(O)c3c(c(O)c1C2=O)C[C@@](O)(C(=O)CO)C[C@@H]3O[C@H]1C[C@H](N)[C@H](O)[C@H](C)O1`, the AC50 was 0.00843 µM (active).
The same measure, in the same setting: then `O=c1[nH]cc(F)c(=O)[nH]1`, with 5.95 µM (active).
As for `COc1ccc2c(c1)c(CC(=O)O)c(C)n2C(=O)c1ccc(Cl)cc1`, the AC50 was 10.2 µM (active).
Turning to `CC(=O)Oc1ccccc1C(=O)O`, the compound was classed as inactive.
As to `CCCc1cc(=O)[nH]c(=S)[nH]1`, the outcome was inactive.
